Hits are enriched below; roughly 2.9% of the tested compounds scored in any of these assays.
14-3-3 Bad PPI – inhibitors of 14-3-3 zeta/Bad binding, primary screen, biochemical, TR-FRET, bovine 14-3-3 zeta; TR-FRET 14-3-3zeta/Dy647-pBad peptide displacement, 1 h; inhibition, % at 21.7 µM; 220,000 compounds, 0.71% hits;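 active = inhibition above about 70%, limit read from the data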;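 note: 0% = full 14-3-3 plus peptide FRET controls and 100% = background without 14-3-3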
Target sequence (P63103 whole entry, looked up): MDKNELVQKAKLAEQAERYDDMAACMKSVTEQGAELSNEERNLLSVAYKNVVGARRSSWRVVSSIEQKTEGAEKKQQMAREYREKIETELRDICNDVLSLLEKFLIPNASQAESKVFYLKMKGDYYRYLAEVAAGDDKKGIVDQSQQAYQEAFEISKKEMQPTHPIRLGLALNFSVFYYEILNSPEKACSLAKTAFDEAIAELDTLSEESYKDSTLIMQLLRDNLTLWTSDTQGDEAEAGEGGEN
Pf gametocyte – late stage P. falciparum gametocyte viability inhibitors, primary screen, ATP luminescence, HTS. P. falciparum stage V gametocytes, 24 h. inhibition, % at 10.9 µM. 150,000 compounds, 0.065% hits;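 active = inhibition above the mean plus 3 SD of compounds within the control limits, set per campaign, cut at about 38% in these data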;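 note: 0% = DMSO wells and 100% = medium only without gametocytes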
Bim-Mcl-1 – inhibitors of Bim peptide binding to Mcl-1, primary screen, biochemical, bead-based flow cytometry, multiplex; 190,000 compounds, 0.1% hits; Induced myeloid leukemia cell differentiation protein Mcl-1 (Homo sapiens), Q07820; Bim peptide-Mcl-1 binding; inhibition, % at 10 µM; in the data active = inhibition above about 40%;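 note: 0% = no compound tracer wells and 100% = peptide blocker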
Mcl1 Bid PPI – Mcl-1/Bid binding inhibitors, primary screen, biochemical, TR-FRET, 1536-well; Induced myeloid leukemia cell differentiation protein Mcl-1 (Homo sapiens), Q07820; TR-FRET Mcl-1/Bid-Dy647 peptide binding; inhibition, % at 21.7 µM; 220,000 compounds, 0.97% hits; AID 1021, 2008;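 active = compounds that cut the binding signal by more than half at the single screening dose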;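 note: His-tagged Mcl-1 with europium anti-His antibody binding Bid BH3 peptide; 0% = Mcl-1 plus peptide wells and 100% = peptide-only wells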
Mcl1 Noxa PPI – Mcl-1/Noxa binding inhibitors, primary screen, biochemical, TR-FRET, 1536-well; Induced myeloid leukemia cell differentiation protein Mcl-1 (Homo sapiens), Q07820; TR-FRET Mcl-1/Noxa peptide binding, 2 h; inhibition, % at 21.7 µM; 220,000 compounds, 1.5% hits; AID 1022, 2008;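 active = compounds that cut the protein-peptide binding signal by more than 50% relative to plate controls in a single-dose test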;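 note: His-tagged Mcl-1 with rhodamine Noxa BH3 peptide and terbium anti-His antibody; 0% = Mcl-1 plus Noxa peptide wells and 100% = peptide-only wells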
Hck-Nef inh – inhibitors of Nef-activated human Hck kinase, primary screen, biochemical, Z-Lyte FRET, 384-well, Hck-YEEI | inhibition, % at 20 µM | AID 463187, 2010 | Recombinant Hck-YEEI plus Nef, Z-Lyte FRET kinase assay | Tyrosine-protein kinase HCK (Homo sapiens), P08631 | 220,000 compounds, 0.68% hits;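 active = Hck-Nef kinase inhibition above about 50%, limit read from the data; inactive = inhibition below that limit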;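 note: 0% = DMSO with Hck plus Nef and 100% = Hck alone without Nef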
Target sequence (P08631 whole entry, looked up): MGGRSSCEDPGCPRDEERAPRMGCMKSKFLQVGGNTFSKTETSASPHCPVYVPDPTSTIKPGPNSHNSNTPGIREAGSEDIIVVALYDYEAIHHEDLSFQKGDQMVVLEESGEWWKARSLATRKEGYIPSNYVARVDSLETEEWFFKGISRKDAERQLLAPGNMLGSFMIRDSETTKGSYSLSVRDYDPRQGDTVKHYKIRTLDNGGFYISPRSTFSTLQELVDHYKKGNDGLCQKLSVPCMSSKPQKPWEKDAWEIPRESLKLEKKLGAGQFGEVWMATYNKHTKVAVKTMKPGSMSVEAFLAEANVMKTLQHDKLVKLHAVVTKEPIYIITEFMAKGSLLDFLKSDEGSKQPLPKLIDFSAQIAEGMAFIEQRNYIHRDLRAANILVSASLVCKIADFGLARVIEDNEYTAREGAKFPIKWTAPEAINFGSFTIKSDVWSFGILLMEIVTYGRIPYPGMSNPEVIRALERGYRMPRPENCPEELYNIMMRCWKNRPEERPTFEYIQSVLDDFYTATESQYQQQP
Hck Nef conf – retest of Hck:Nef kinase inhibitor hits, confirmation, biochemical, Z-Lyte FRET, 384-well, p-Tyr peptide counterscreen; shares compounds with Hck-Nef inh; Recombinant Hck-YEEI:Nef, Z-Lyte FRET kinase assay; calls only at 10 µM; 1,300 compounds, 28% hits; AID 463188, 2010;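 active = average inhibition of at least 50%, with Z-scores no higher than 3 in both the phospho-tyrosine peptide and fluorescence counterscreens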
* marks the source's active call; other numbers are inactive results; i = inactive; . = not tested or not shown; + = active, no number.

SMILES | 14-3-3 Bad PPI | Pf gametocyte | Bim-Mcl-1 | Mcl1 Bid PPI | Mcl1 Noxa PPI | Hck-Nef inh | Hck Nef conf
Cc1ccc([N+](=O)[O-])c(OCC(=O)OCC(=O)c2ccccc2)c1 | -2.4 | 11.0 | -14.0 | 3.9 | 6.5 | 0.6 | .
CN(C)c1nc(Nn2cnnc2)nc(N(C)C)n1 | 1.0 | -3.0 | . | -15.5 | 2.9 | 15.2 | .
O=C(Nc1nc(COc2ccccc2)cs1)C12CC3CC(CC(C3)C1)C2 | -3.0 | 11.5 | -2.0 | 13.7 | 13.1 | 0.5 | .
CCOC(=O)c1nnn2c1nc(Nc1cccc(C(F)(F)F)c1)c1ccccc12 | 7.7 | -16.0 | . | 5.4 | -0.3 | 66.0* | i
O=C(O)CCc1ccc(-c2ccccc2)n1CC(=O)Nc1cccc(C(F)(F)F)c1 | . | 12.7 | . | . | . | . | .
COc1ccc(NC(=O)CCN2CC(C)OC(C)C2)c(OC)c1 (centres undefined) | 17.3 | . | 2.0 | 20.8 | 41.9 | 8.4 | .
COc1ccc([N+](=O)[O-])cc1NC(=O)Cc1ccccc1Cl | -11.1 | . | -3.0 | -3.1 | 9.1 | 2.5 | .
CCCn1c(=NC(=O)c2ccco2)c(C(=O)OCC)cc2c(=O)n3ccccc3nc21 | . | . | -1.0 | -30.1 | 24.6 | 62.5* | i
CN(C)c1ccc(N/C(N)=N/c2nc(C(F)(F)F)cc(C(F)(F)F)n2)cc1 | -14.2 | 11.4 | 1.0 | -51.0 | 60.5* | 33.9 | .
O=C(NC(=O)c1ccc(Cl)cc1)Nc1ccc(-c2cnco2)cc1 | 78.3* | . | . | 5.9 | -138.5 | 60.2* | i
O=C(NNc1c2ccccc2nc2ccccc12)c1ccc(O)cc1O | 14.2 | . | -1.0 | 55.4* | 68.4* | 0.0 | .
CCc1nnc(NS(=O)(=O)c2ccc(NC(=O)c3cc4ccccc4oc3=O)cc2)s1 | -0.6 | -10.9 | -7.0 | 7.5 | 64.3* | 10.3 | .
COc1ccc(NC(=O)N2CCC(NC(=O)c3ccco3)CC2)cc1 | 1.2 | . | 0.0 | -14.2 | 10.1 | 0.0 | .
CCOc1ccc(N(CC)C(=O)COc2cc(=O)n(CC)c3ccccc23)cc1 | -8.6 | . | 0.0 | 1.3 | 6.2 | -25.2 | .
COc1ccc(NC(=S)N2CCN(CCN3C(=O)c4cccc5cccc(c45)C3=O)CC2)cc1 | 23.3 | -21.4 | -2.0 | 5.5 | 14.7 | 129.1* | i
COc1ccccc1-c1nn2c(=O)cc(C)nc2s1 | 12.3 | . | -1.0 | -23.1 | 6.8 | -0.3 | .
COc1ccccc1/C=C/CN1CCCCC1 | . | 11.6 | . | . | . | . | .
COCCN1C=C(C(=O)OC)C(c2ccccc2C(F)(F)F)C(C(=O)OC)=C1 | 1.4 | 15.5 | -7.0 | -32.4 | -12.7 | 65.3* | .
COc1ccc(OCCn2c(NC(=O)c3ccco3)nc3ccccc32)cc1 | -7.9 | . | -1.0 | -29.3 | 2.8 | -3.3 | .
Cc1nn(-c2ccccc2Cl)c(Cl)c1/C=C(\C#N)C(N)=O | 0.9 | -23.4 | -5.0 | 7.1 | 4.7 | 6.0 | .
COc1ccc(-c2noc(-c3cccs3)n2)cc1OC | 36.0 | 5.5 | . | 58.1* | 31.6 | -0.9 | .
N/C(=N\N=C\c1ccnc2ccccc12)SC1CC(=O)N(c2ccc(Br)cc2)C1=O (centres undefined) | 10.0 | . | -3.0 | 28.1 | 36.4 | 66.4* | +
Cc1cccc(NC(=O)Cn2c(O)c(N=NC(=O)c3ccccc3O)c3ccccc32)c1 | 59.1 | 10.4 | -1.0 | 66.2* | 66.4* | 50.6* | +
O=C1C2CC=CCC2C(=O)N1c1ccc(N2CCN(c3ccccn3)CC2)c([N+](=O)[O-])c1 (centres undefined) | -20.5 | 2.5 | 1.0 | -3.9 | 10.5 | 23.5 | .
Cn1c(N)c(C(=O)COC(=O)c2ccc(S(=O)(=O)N3CCCCC3)cc2)c(=O)n(C)c1=O | -0.3 | . | -4.0 | -2.8 | 19.1 | -16.3 | .
SMILES | 14-3-3 Bad PPI | Pf gametocyte | Bim-Mcl-1 | Mcl1 Bid PPI | Mcl1 Noxa PPI | Hck-Nef inh | Hck Nef conf
O=C(COc1ccc([N+](=O)[O-])cc1)NCc1cccnc1 | -11.0 | 23.6 | -1.0 | 2.5 | 13.8 | 3.2 | .
CCCN1C(=O)/C(=c2\sc3nc(=O)c(Cc4ccc(C)cc4)nn3c2=O)c2ccccc21 | -7.1 | . | -1.0 | -53.9 | 19.4 | 52.2* | i
Cc1ccc(CN2CCN(CC(=O)N=Nc3c(O)[nH]c4ccccc34)CC2)cc1 | -10.4 | . | -6.0 | -5.5 | -2.2 | 1.9 | .
COc1ccc(C2=NOC(CN3C(=O)c4ccccc4S3(=O)=O)C2)cc1 (centres undefined) | -17.7 | . | 19.0 | -14.0 | -13.3 | 9.3 | .
COc1cc(OC)c(OC)cc1C#N | -6.7 | . | 1.0 | 0.4 | 18.3 | 24.8 | .
O=C1CCCC/C1=C/Nc1cccc(C(F)(F)F)c1 | 92.9* | . | 2.0 | -44.1 | 15.0 | 5.0 | .
O=C(Nc1nnc(SCc2c(Cl)cccc2Cl)s1)c1ccc2ncsc2c1 | 92.6* | . | -4.0 | 0.1 | -59.2 | 110.5* | +
CCOC(=O)c1sc(Nc2nc3c(OC)cccc3s2)nc1C | -0.4 | . | 0.0 | -108.5 | -101.0 | 66.6* | i
CCOc1ccccc1N=c1oc2cc(O)ccc2cc1C(=O)NCC1CCCO1 (centres undefined) | 0.9 | . | 0.0 | 7.1 | 23.8 | 59.3* | .
O=C(CC1S/C(=N/N=C/c2ccco2)NC1=O)Nc1ccccc1 (centres undefined) | -13.4 | -14.2 | -1.0 | -30.9 | 17.6 | -1.3 | .
Cc1ccc(NC(=O)CCS(=O)(=O)c2ccc(Br)cc2)nc1 | 13.6 | -18.9 | -3.0 | -6.2 | 13.5 | -1.0 | .
O=C(O)COc1ccccc1/C=N/Nc1ccc(S(=O)(=O)Nc2ccc(Cl)cc2)cc1[N+](=O)[O-] | 21.1 | 13.3 | 0.0 | 23.3 | 72.9* | 104.3* | i
CC1(C)CC(=O)C(N=Nc2ccc(-c3ccccc3)cc2)=C(O)C1 | 8.7 | 15.6 | -1.0 | -6.4 | -60.4 | 5.3 | .
Cc1cc(=O)oc2c1c(C(F)(F)F)nn2-c1ccccc1 | -5.2 | 8.0 | . | 1.5 | 9.7 | 5.1 | .
O=C(Cc1ccc(S(=O)(=O)N2CCOCC2)s1)Nc1nc2c(s1)CCCC2 | 54.2 | . | 0.0 | -59.2 | 70.9* | 1.6 | .
CSc1sc(-c2ccnc(SCCS(C)(=O)=O)n2)c(-c2ccccc2)c1C#N | -12.9 | 25.8 | . | -10.0 | -5.4 | 71.6* | i
CCOC(=O)N1CCc2c(sc3nc4n(c(=O)c23)N=C(c2ccc(OC)cc2)CS4)C1 | 27.4 | -8.1 | . | 5.5 | 10.5 | 77.3* | +

Screens as filed in PubChem.
